Experimental data: PubChem BioAssay (NCI)
The panel holds about 83,000 compounds, 20% with a hit somewhere; the sample as a whole holds those more often.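 Negative percent growth values reflect cell death: -40 means 40% of the cells present at the start died, and -100 means all died.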 A number with no mark means an inactive call. Active and inactive are the calls of the source.

What follows are compounds tested on BT-549 breast (assay: NCI-60 one-dose screen, 48 h (100 = growth as untreated, 0 = no growth, -100 = all killed)). Details: 10 µM unless noted.
Description: Growth inhibition of the BT-549 human tumor cell line is measured as a screen for anti-cancer activity. Cells are grown in 96 well plates and exposed to the test compound for 48 hours. Compounds are tested at a single concentration, which is 10^-5 M for most compounds. The reported endpoint is percent growth (GI% or GIPRCNT), where numbers from 0 - 100% represent growth inhibition, and numbers from -100% - 0 represent cell death. For example, a value of 40 represents 60% growth inhibition. A value of 0 means no net growth occurred over the course of the experiment. A value of -40 indicates 40% of cells at the beginning of the experiment died by the end of the experiment. A value of -100 means all cells are dead at the end of the experiment.
NCI-60 Human Tumor Cell Lines Screen was performed using the standard one-dose NCI protocol, which is described in more detail at https://dtp.cancer.gov/discovery_development/nci-60/default.htm.
Compounds with GIPRCNT values below 10 were considered active. Activity score was based on GIPRCNT using the following formula: […]
Score is 0 for GIPRCNT values of 100 or above, 50 for GIPRCNT values of 0, and 100 for GIPRCNT values of -100.
In the case of `CCOC(=O)C(C)(C#N)C1C=CCCC1` (stereo not given), the growth was 111%. Work on `COc1ccc(C2CC(c3ccc4ccccc4c3)=NN2/C=C2\SC(=S)N(NC(=O)Cc3ccccc3Nc3c(Cl)cccc3Cl)C2=O)cc1` (stereo not given) yielded a growth of 30%. With `COc1ccc(C(=O)COc2cccc(/C=C3\CSc4ccccc4C3=O)c2)cc1` the growth was -74.8% (active). `CCCCn1c(-c2ccc(C(=O)O/N=C(\N)c3ccc4ccccc4c3)cc2)nc(-c2ccccc2)c1-c1ccccc1` was tested, and the growth was 87.9%. `O=C(/C=C/c1cc(CN2CCOCC2)c(O)c2ncccc12)c1cc(CN2CCOCC2)c(O)c2ncccc12` was tested, and the growth was 12.8%. `COc1cc(/C=C/C(=O)c2c(C)oc3nc[nH]c(=O)c23)cc(OC)c1OC` was tested, and the growth was 72.6%. `Cc1ccc2c(C(C[N+](=O)[O-])c3ccco3)c(-c3ccccc3)[nH]c2c1` (stereo not given) showed a growth of 53.3%. Compound `C=CC(=O)Nc1cccc(-c2nc(SC)nc(NCCc3ccc(OC)c(OC)c3)c2C#N)c1` has a growth of 25%. For `Cc1cc(N2CCCC2)nc(NC2CCCC(Nc3ccnc4cc(Cl)ccc34)C2)n1` (stereo not given), the growth was -57.9% (active). In the case of `CC(=O)O[C@H]1CC[C@]2(C)[C@H]3CC=C4[C@@H]5CC(C)(C)CC[C@]5(C(=O)NCCNCCN)CC[C@@]4(C)[C@]3(C)CC[C@H]2C1(C)C`, the growth was 92.8%. In the case of `Cn1c(NCCc2ccc(O)c(O)c2)nc2c1c(=O)n(Cc1ccc(Cl)c(Cl)c1)c(=O)n2C`, the growth was 67.1%. `CCN(CC)c1ccc(/C=N\NC(=O)/C=C/C=C/c2ccc3c(c2)OCO3)c(O)c1` showed a growth of 51.8%. `COc1ccc2c(c1)c(-c1nonc1-c1cn(C)c3ccccc13)cn2C` was tested, and the growth was 60.2%. For `N#Cc1c(-c2ccc(Cl)cc2)nc(N=Nc2c(O)[nH]c3ccc(Cl)cc23)nc1N1CCOCC1`, the growth was 92.1%. In the case of `O=C1NC(=S)N[C@H]1CC(=O)n1cnc2ccccc21`, the growth was 102%. `O=C(Cc1ccc(/C=C/C(=O)c2ncc[nH]2)cc1)Nc1ccccc1` showed a growth of 54.2%. `COc1ccc(-c2cc(=O)c3c(OC)c4ccoc4cc3o2)cc1` was tested, and the growth was 113%. For `CCCCn1c(-c2ccc(C(=O)O/N=C(\N)c3ccc4c(c3)OCO4)cc2)nc(-c2ccccc2)c1-c1ccccc1`, the growth was 54.5%. `CC1SC(c2ccc(N(C)C)cc2)N(NC(=O)C(O)(c2ccccc2)c2ccccc2)C1=O` (stereo not given) was tested, and the growth was 93.1%. In the case of `COc1ccc(C2Nc3c(c(C(C)(C)C)nn3-c3ccccc3)C(=O)CS2)cc1` (stereo not given), the growth was 122%. With `O=C(Nc1ccccc1Cl)c1ccc(NC2=C(Cl)C(=O)N(C3CCCCC3)C2=O)cc1` the growth was 60.5% [30 µM]. Work on `COc1cccc(-c2nn(C(C)(C)C)cc2-c2ccnc(NCCCNS(=O)(=O)c3cccc4ccccc34)c2)c1` yielded a growth of 108%. In the case of `COc1cc2c(cc1O)CC[C@@H]1[C@@H]2CC[C@]2(C)[C@@H](OCCCN(C)C)CC[C@@H]12`, the growth was -54.4% (active). In the case of `COC(=O)c1cccc(NC(=O)c2ccc(-c3cccc(N)c3)o2)c1`, the growth was 93.5%. With `COc1ccc(/C=C\c2cc(OC)c(OC)c(OC)c2)cc1OCC(=O)Nc1ccc2nc(C)sc2c1` the growth was 38%. Work on `O=S(=O)(Nc1ccc(Br)c(Cl)c1)c1ccc(-c2cnc(C3CC3)o2)cc1` yielded a growth of 38.3%. `O=C1CC[C@H](c2ccc(O)c3c2C(=O)[C@@H]2O[C@@H]2C3=O)c2cccc(O)c21` showed a growth of 86.8%. With `NC(=NCCCC1(c2ccccc2)CCCC1)Nc1ccc(Cl)cc1` the growth was 86.8%. In the case of `CC(C)C[C@@H](NC(=O)[C@@H](Cc1ccccc1)NC(=O)c1cnccn1)B1Oc2ccc(C[C@H](NC(=O)[C@H](Cc3ccc4c(c3)OB([C@@H](CC(C)C)NC(=O)[C@@H](Cc3ccccc3)NC(=O)c3cnccn3)O4)NC(=O)[C@@H](N)CC3CCC4OB([C@@H](CC(C)C)NC(=O)[C@@H](CC5CCCCC5)NC(=O)C5CNCCN5)OC4C3)C(=O)NCCCC[C@@H]3NC(=O)[C@@H](Cc4ccccc4)NC(=O)[C@H](CC(=O)O)NC(=O)CNC(=O)[C@H](CCCNC(=N)N)NC3=O)cc2O1` (stereo not given in full), the growth was -66.8% (active). With `COc1ccc(CN2c3ccccc3Oc3ccccc32)cc1F` the growth was 70.1%. Work on `O=c1c2c3c(sc2nc(N/N=C/c2cn(-c4ccccc4)nc2-c2ccc(Cl)cc2)n1Cc1ccccc1)CCCC3` yielded a growth of 92.1%. Compound `COc1ccccc1NS(=O)(=O)c1ccc2oc(SC(C)C)nc2c1` has a growth of 87.6%. Compound `CCCCC/C(C=C(C#N)C#N)=C/c1ccccc1` has a growth of 69.3%. Work on `C#CCOc1ccc2ncnc(Nc3cccc(CNC(=O)C=C)c3)c2c1` yielded a growth of 96.4% [8.25 µM]. Work on `CCCCN1CCCn2c1nc1c2c(=O)n(CCC)c(=O)n1CCC` yielded a growth of 98.1%. Compound `O=C(CN(C(=O)Cn1c(=O)n2nnnc2c2ccccc21)c1ccccc1C(F)(F)F)Nc1ccc(C(F)(F)F)cc1` has a growth of 95.7%. `Cc1nc(/N=C(\N)NC(=O)Nc2cccc([N+](=O)[O-])c2)sc1C` gave a growth of 65.8%. `COc1cc2c(cc1OC)C(Sc1ccc(SC)cc1)c1c(nc(N)c(C#N)c1N)O2` (stereo not given) was tested, and the growth was -73.9% (active). With `COc1ccc(C(=S)N2CCN(c3cccc(Cl)c3)CC2)cc1` the growth was 90.8%. For `OCC(O)c1nc2ccc3[nH]ncc3c2c2c1CCCC2` (stereo not given), the growth was -24.6% (active).
